The results in this text go back to PubChem BioAssay (Tox21).

Values without a mark were called inactive. Calls follow the shape of the full dose curve. Inconclusive results are not listed.
% is scaled to controls: 0 for no effect and ±100 for the full control effect.

Chain of Acetylcholinesterase (Homo sapiens) (P22303 whole entry, looked up): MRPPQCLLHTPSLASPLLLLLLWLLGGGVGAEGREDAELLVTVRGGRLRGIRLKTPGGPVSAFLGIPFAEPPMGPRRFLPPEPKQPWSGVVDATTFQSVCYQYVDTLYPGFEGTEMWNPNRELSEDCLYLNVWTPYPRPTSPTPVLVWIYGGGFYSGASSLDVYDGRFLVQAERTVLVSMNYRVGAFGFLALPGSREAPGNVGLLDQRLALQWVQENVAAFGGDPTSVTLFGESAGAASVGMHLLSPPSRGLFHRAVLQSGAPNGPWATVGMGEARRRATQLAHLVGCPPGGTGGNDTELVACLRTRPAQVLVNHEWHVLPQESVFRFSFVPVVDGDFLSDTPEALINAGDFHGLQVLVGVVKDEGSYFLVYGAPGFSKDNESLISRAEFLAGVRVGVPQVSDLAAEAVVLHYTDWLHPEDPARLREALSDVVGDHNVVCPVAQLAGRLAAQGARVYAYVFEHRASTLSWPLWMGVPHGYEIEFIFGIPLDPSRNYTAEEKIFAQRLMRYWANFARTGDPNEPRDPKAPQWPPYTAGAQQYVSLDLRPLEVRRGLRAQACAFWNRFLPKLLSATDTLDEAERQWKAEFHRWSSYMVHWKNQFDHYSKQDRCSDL

One experiment concerns the target Acetylcholinesterase (Homo sapiens) (UniProt P22303). In words: Acetylcholinesterase (AChE) small molecule antagonists: colormetric cell-based qHTS assay (AID 1347395). Also: nearly all actives have a fitted effect of over 30% in size. The following applies: SH-SY5Y cells AChE activity, colorimetric (Ellman); series mostly up to 115 µM; activity, negative = inhibition: at the top concentration. In a few lines: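 SH-SY5Y cells attached overnight, exposed to compound 30 min at 37 C, then given DTNB/acetylthiocholine; after 90 min at 37 C, colorimetric thiocholine read gives cellular AChE activity.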
(Quantitative high-throughput screening tests each substance at several concentrations.)
With `CO[Si](OC)(c1ccccc1)c1ccccc1`, the “activity, negative = inhibition” value is 1.48%.

As to `CC1(C)CCC(C)(C)c2cc(C(=O)Nc3ccc(C(=O)O)cc3)ccc21`, the “activity, negative = inhibition” value is 0.651%.

`CC(=O)Oc1ccc(C(C)=O)cc1`: the “activity, negative = inhibition” value was -2.32%.

`Cc1ccccc1N1C(=O)c2cc(S(N)(=O)=O)c(Cl)cc2NC1C` (stereo not given): the “activity, negative = inhibition” value is -0.712% [at 52.9 µM].

As to `CO[Si](CCCS)(OC)OC`, the “activity, negative = inhibition” value is 0.678%.

In the case of `[O-][n+]1ccc(Cl)cc1`, the “activity, negative = inhibition” value is 1.3%.

Turning to `C=CC(C)(CCC=C(C)C)OC=O` (stereo not given), the “activity, negative = inhibition” value was 0.32%.

For the compound `C/C=C/C=C/COC(=O)C(C)C`, the “activity, negative = inhibition” value is -2.86%.

For the compound `CCCC(c1cc(C(C)(C)C)c(O)cc1C)c1cc(C(C)(C)C)c(O)cc1C`, the “activity, negative = inhibition” value was 0.307%.

`C[C@H](O)C(=O)Nc1c(I)c(C(=O)NC(CO)CO)c(I)c(C(=O)NC(CO)CO)c1I`: the “activity, negative = inhibition” value was 3.66% [at 52.9 µM].

Regarding `Cc1ccc(Nc2ccc(O)c3c2C(=O)c2ccccc2C3=O)cc1`, the “activity, negative = inhibition” value was 0%.

In the case of `CC(=O)N(CC(=O)N(C)C)c1ccccc1`, the “activity, negative = inhibition” value was 26.3% [at 52.9 µM].

In the case of `CC(C)SCc1ccco1`, the “activity, negative = inhibition” value was 0.0725% [at 52.9 µM].

With `CC1=NS(=O)(=O)c2cc(Cl)ccc2N1`, the “activity, negative = inhibition” value is -1.13% [at 52.9 µM].

On to `COc1ccc(CCC(=O)c2c(O)cc(O[C@@H]3O[C@H](CO)[C@@H](O)[C@H](O)[C@H]3O[C@@H]3O[C@@H](C)[C@H](O)[C@@H](O)[C@H]3O)cc2O)cc1O`, for which the “activity, negative = inhibition” value is 0.489%.

In the case of `CC(=O)c1ccc2c(c1)Cc1ccccc1-2`, the “activity, negative = inhibition” value is -3.02%.

For the compound `CCCN(CCC)C(=O)C(CCC(=O)O)NC(=O)c1ccccc1` (stereo not given), the “activity, negative = inhibition” value was -1.67% [at 52.9 µM].

For the compound `N[C@@H](CSCCCO)C(=O)O`, the activity, negative = inhibition is -1.97% [at 23.6 µM].

For `Cc1nc(-c2ccccn2)ncc1C(=O)Nn1cc(C)c2cc(F)ccc21`, the “activity, negative = inhibition” value was -5.25%.

For the compound `CCCCCCOc1ccc(N)cc1`, the “activity, negative = inhibition” value is -2.71%.

Consider `O=C(Nc1ccc([N+](=O)[O-])cc1)Nc1ccc([N+](=O)[O-])cc1`, for which the “activity, negative = inhibition” value was -0.0881% [at 52.9 µM].

For the compound `O=CN1CCOCC1`, the “activity, negative = inhibition” value is 0.21%.

On to `C=C1CC[C@H]2O[C@]2(C)CC[C@@H]2[C@@H]1CC2(C)C`, for which the “activity, negative = inhibition” value is -1.1%.

Consider `C=CCOc1nc(OCC=C)nc(OCC=C)n1`, for which the “activity, negative = inhibition” value was 1.02%.

`CCCCCCCCCCCC(=O)OCC`: the “activity, negative = inhibition” value was 0.324%.

For the compound `CCN(CC)CCNC(C(=O)OCCC(C)C)c1ccccc1` (stereo not given), the “activity, negative = inhibition” value is -1.22% [at 52.9 µM].

Consider `CC(C)(C)OC(=O)c1ccc(O)cc1`, for which the “activity, negative = inhibition” value is -0.834%.

For `CC(=O)OCC(C)OC(C)=O` (stereo not given), the “activity, negative = inhibition” value is 0%.

On to `O=CC=C(c1ccccc1)c1ccccc1`, for which the “activity, negative = inhibition” value was -1.27%.

As to `O=C(O)c1cccc(C(F)(F)F)c1`, the “activity, negative = inhibition” value was 1.77%.

As for `CCOc1ccc(NS(=O)(=O)c2ccc(N)cc2)nn1`, the “activity, negative = inhibition” value was 1.24% [at 52.9 µM].

On to `CC1CCc2c(N3CCC(O)CC3)c(F)cc3c(=O)c(C(=O)O)cn1c23` (stereo not given), for which the “activity, negative = inhibition” value was 0.0881% [at 52.9 µM].

Consider `CCC[C@@H]1C[C@@H](C(=O)N[C@@H]([C@H]2O[C@H](SC)[C@H](O)[C@@H](O)[C@H]2O)[C@@H](C)O)N(C)C1`, for which the “activity, negative = inhibition” value was -0.0544% [at 52.9 µM].

Consider `CO[Si](CCCNc1ccccc1)(OC)OC`, for which the “activity, negative = inhibition” value is 0.621%.

Take `C1OCOCO1`: the “activity, negative = inhibition” value was 4.21%.

With `COc1nc(C)nc(Cl)c1NC1=NCCN1`, the “activity, negative = inhibition” value was 3.05% [at 52.9 µM].

Regarding `CC(C)[N+](C)(C)CC(O)COc1cccc2ccccc12` (stereo not given), the “activity, negative = inhibition” value was -3.2% [at 52.9 µM].

`O=C(OCc1ccccc1)C(=O)OCc1ccccc1`: the “activity, negative = inhibition” value is 0.21%.

On to `CC[C@@]1(O)C(=O)OCc2c1cc1n(c2=O)Cc2c-1nc1ccccc1c2/C=N/OC(C)(C)C`, for which the “activity, negative = inhibition” value was 1.96% [at 52.9 µM].

Regarding `CCOC(=O)c1ccc(N(C)C)cc1`, the “activity, negative = inhibition” value was -1.59%.

A further experiment has the same target. Description: Acetylcholinesterase (AChE) small molecule antagonists: enzyme-based qHTS assay (AID 1347397). Also: nearly all actives have a fitted effect of over 55% in size. The following applies: Potency: AChE enzyme activity inhibition; outcome: AChE enzyme activity inhibition; series mostly up to 115 µM; activity change, negative = inhibition: at the top concentration. In a few lines:
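In this quantitative HTS, compounds from the Tox21 10K collection were preincubated 30 min at ambient temperature with recombinant human AChE dispensed at 50 mU/mL. Hydrolysis of acetylthiocholine was then followed for 10 min by DTNB colour development.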
In the case of `CO[Si](OC)(c1ccccc1)c1ccccc1`, the “activity change, negative = inhibition” value is 1.84%.

With `CC1(C)CCC(C)(C)c2cc(C(=O)Nc3ccc(C(=O)O)cc3)ccc21`, the “activity change, negative = inhibition” value is -0.263%.

For `CC(=O)Oc1ccc(C(C)=O)cc1`, the “activity change, negative = inhibition” value was 2.6%.

In the case of `Cc1ccccc1N1C(=O)c2cc(S(N)(=O)=O)c(Cl)cc2NC1C` (stereo not given), the “activity change, negative = inhibition” value was 0.277% [at 53 µM].

For the compound `CO[Si](CCCS)(OC)OC`, the “activity change, negative = inhibition” value was 0.203%.

Turning to `[O-][n+]1ccc(Cl)cc1`, the “activity change, negative = inhibition” value is 0.723%.

`C=CC(C)(CCC=C(C)C)OC=O` (stereo not given): the “activity change, negative = inhibition” value was -0.953%.

On to `C/C=C/C=C/COC(=O)C(C)C`, for which the “activity change, negative = inhibition” value was 1.1%.

As for `CCCC(c1cc(C(C)(C)C)c(O)cc1C)c1cc(C(C)(C)C)c(O)cc1C`, the “activity change, negative = inhibition” value was -2.71%.

Consider `C[C@H](O)C(=O)Nc1c(I)c(C(=O)NC(CO)CO)c(I)c(C(=O)NC(CO)CO)c1I`, for which the “activity change, negative = inhibition” value is 0.324% [at 53 µM].

Consider `Cc1ccc(Nc2ccc(O)c3c2C(=O)c2ccccc2C3=O)cc1`, for which the “activity change, negative = inhibition” value was 0.273%.

Take `CC(=O)N(CC(=O)N(C)C)c1ccccc1`: the “activity change, negative = inhibition” value was -4.61% [at 53 µM].

On to `CC(C)SCc1ccco1`, for which the “activity change, negative = inhibition” value was -0.752% [at 53 µM].

As to `CC1=NS(=O)(=O)c2cc(Cl)ccc2N1`, the “activity change, negative = inhibition” value is 0.408% [at 53 µM].

With `COc1ccc(CCC(=O)c2c(O)cc(O[C@@H]3O[C@H](CO)[C@@H](O)[C@H](O)[C@H]3O[C@@H]3O[C@@H](C)[C@H](O)[C@@H](O)[C@H]3O)cc2O)cc1O`, the “activity change, negative = inhibition” value is -0.0876%.

`CC(=O)c1ccc2c(c1)Cc1ccccc1-2`: the “activity change, negative = inhibition” value was 0.409%.

In the case of `CCCN(CCC)C(=O)C(CCC(=O)O)NC(=O)c1ccccc1` (stereo not given), the “activity change, negative = inhibition” value is 1.96% [at 53 µM].

Take `N[C@@H](CSCCCO)C(=O)O`: the activity change, negative = inhibition is 1.52% [at 23.6 µM].

`Cc1nc(-c2ccccn2)ncc1C(=O)Nn1cc(C)c2cc(F)ccc21`: the “activity change, negative = inhibition” value is -0.343%.

Turning to `CCCCCCOc1ccc(N)cc1`, the “activity change, negative = inhibition” value was -0.199%.

`O=C(Nc1ccc([N+](=O)[O-])cc1)Nc1ccc([N+](=O)[O-])cc1`: the “activity change, negative = inhibition” value was 0.693% [at 53 µM].

In the case of `O=CN1CCOCC1`, the “activity change, negative = inhibition” value was -0.0154%.

As to `C=C1CC[C@H]2O[C@]2(C)CC[C@@H]2[C@@H]1CC2(C)C`, the “activity change, negative = inhibition” value is -0.273%.

With `C=CCOc1nc(OCC=C)nc(OCC=C)n1`, the “activity change, negative = inhibition” value was 0.256%.

Consider `CCCCCCCCCCCC(=O)OCC`, for which the “activity change, negative = inhibition” value was 0.744%.

On to `CCN(CC)CCNC(C(=O)OCCC(C)C)c1ccccc1` (stereo not given), for which the “activity change, negative = inhibition” value is -1.48% [at 53 µM].

For `CC(C)(C)OC(=O)c1ccc(O)cc1`, the “activity change, negative = inhibition” value was 1.3%.

For `CC(=O)OCC(C)OC(C)=O` (stereo not given), the “activity change, negative = inhibition” value was 0.567%.

Take `O=CC=C(c1ccccc1)c1ccccc1`: the “activity change, negative = inhibition” value is 0%.

`O=C(O)c1cccc(C(F)(F)F)c1`: the “activity change, negative = inhibition” value was 1.12%.

For `CCOc1ccc(NS(=O)(=O)c2ccc(N)cc2)nn1`, the “activity change, negative = inhibition” value is -0.3% [at 53 µM].

`CC1CCc2c(N3CCC(O)CC3)c(F)cc3c(=O)c(C(=O)O)cn1c23` (stereo not given): the “activity change, negative = inhibition” value is -0.274% [at 53 µM].

In the case of `CCC[C@@H]1C[C@@H](C(=O)N[C@@H]([C@H]2O[C@H](SC)[C@H](O)[C@@H](O)[C@H]2O)[C@@H](C)O)N(C)C1`, the “activity change, negative = inhibition” value was 0.121% [at 53 µM].

As for `CO[Si](CCCNc1ccccc1)(OC)OC`, the “activity change, negative = inhibition” value is -0.412%.

As for `C1OCOCO1`, the “activity change, negative = inhibition” value is 0.542%.

As to `COc1nc(C)nc(Cl)c1NC1=NCCN1`, the “activity change, negative = inhibition” value was 1.92% [at 53 µM].

For `CC(C)[N+](C)(C)CC(O)COc1cccc2ccccc12` (stereo not given), the “activity change, negative = inhibition” value was 0.27% [at 53 µM].

Take `O=C(OCc1ccccc1)C(=O)OCc1ccccc1`: the “activity change, negative = inhibition” value was 3.03%.

For the compound `CC[C@@]1(O)C(=O)OCc2c1cc1n(c2=O)Cc2c-1nc1ccccc1c2/C=N/OC(C)(C)C`, the “activity change, negative = inhibition” value is -0.0345% [at 53 µM].

As to `CCOC(=O)c1ccc(N(C)C)cc1`, the “activity change, negative = inhibition” value was -2.1%.
